Hits are enriched below; roughly 2.3% of the tested compounds scored in any of these assays.
PP5 inh – PP5 phosphatase inhibitors, primary screen, biochemical, fluorescence. Serine/threonine-protein phosphatase 5 (Homo sapiens), P53041. purified PP5c, OMFP substrate fluorescence. inhibition, % at 6.7 µM. hit rate 0.18% among 320,000. AID 1987, 2009;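 active = inhibition above the campaign's mean inhibition across all tested compounds plus 3 SD, cut at about 9.5% in these data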
MsrA inhibitor – bovine MsrA enzyme inhibitors, primary screen, biochemical, absorbance, HTS. AID 651718, 2012. Methionine sulfoxide reductase A (Bos taurus). inhibition, % at 15.5 µM. purified bovine MsrA, absorbance read-out. hit rate 0.75% among 360,000
MsrA act – bovine MsrA enzyme activators, primary screen, biochemical, absorbance, HTS | Methionine sulfoxide reductase A (Bos taurus) | purified bovine MsrA, absorbance read-out | activation, % at 10.6 µM | hit rate 0.3% among 360,000 | AID 602163, 2012; in the data active = activation above about 7.5%
ZTA DNA inh – blocks Epstein-Barr virus ZTA, an EBNA-1 counter-screen | ZTA-DNA binding, fluorescence polarization | AID 2234 | inhibition, % at 11 µM | P03206 | hit rate 0.15% among 320,000; in the data active = inhibition above about 33%
PP1 counter – PP1-alpha phosphatase inhibitors, primary screen, counter-screen for PP5 inhibitor project, biochemical, fluorescence, OMFP substrate, single point | AID 2235, 2010 | hit rate 0.9% among 320,000 | inhibition, % at 6.7 µM | Serine/threonine-protein phosphatase PP1-alpha catalytic subunit (Homo sapiens), P62136 | purified PP1alpha;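 active = inhibition above the mean inhibition of all tested compounds plus 3 SD, computed separately for each screening campaign, cut at about 15% in these data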
Target sequence (P62136 whole entry, looked up): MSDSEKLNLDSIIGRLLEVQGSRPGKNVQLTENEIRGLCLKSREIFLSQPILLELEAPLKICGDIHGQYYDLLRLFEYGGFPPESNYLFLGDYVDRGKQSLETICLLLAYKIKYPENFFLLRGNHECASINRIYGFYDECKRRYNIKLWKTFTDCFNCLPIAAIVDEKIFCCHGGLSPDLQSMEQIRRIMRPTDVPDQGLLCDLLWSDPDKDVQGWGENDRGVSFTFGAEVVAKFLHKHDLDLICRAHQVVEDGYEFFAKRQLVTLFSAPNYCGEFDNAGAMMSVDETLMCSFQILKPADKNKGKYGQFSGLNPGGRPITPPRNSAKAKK
EBNA-1 inh – EBNA-1 DNA-binding inhibitors, primary screen, biochemical, fluorescence polarization; inhibition, % at 14.8 µM; AID 1950, 2009; hit rate 0.34% among 300,000; in the data active = inhibition above about 28%
MsrA inh confirm – bovine MsrA inhibitors, retest, confirmation, biochemical, absorbance, HTS; inhibition, % at 15.5 µM; shares compounds with MsrA inhibitor; purified bovine MsrA, absorbance read-out; hit rate 41% among 2,300; AID 651822, 2012;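 note: coupled to thioredoxin reductase with NADPH and selenocystamine and DMSO as substrate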
Numbers stand for hits; n = inactive; x = not tested or not shown; ! = repeats disagree. Cut-off read from the data, not from the text of the source, unless noted: active = inhibition above about 4.5%; inactive = the rest.

SMILES	PP5 inh	MsrA inhibitor	MsrA act	ZTA DNA inh	PP1 counter	EBNA-1 inh	MsrA inh confirm
O=C(N/N=C\c1cn(-c2ccccc2)nc1-c1ccccc1)c1ccc(Br)o1	n	6.4	n	n	n	n	n
O=C(Nc1ccc(F)cc1)/C(=C1/CCCCCN1)[N+](=O)[O-]	n	6.4	n	n	n	n	n
COCCNC(=O)/C(C#N)=C/c1ccc(SC)cc1	n	4.7	n	n	n	n	n
Cc1ccc(NC(=S)C2=C(O)c3ccccc3N(C)S2(=O)=O)cc1	n	4.8	n	n	n	n	n
O=C1N=C(N2CCOCC2)S/C1=C\c1cccnc1	n	n	n	n	n	n	x
O=C(Nc1ccc2nc(-c3ccco3)[nH]c2c1)c1ccco1	n	5.1	n	n	n	n	n
O=C(Cc1cc2ccccc2o1)NCc1ccc(F)cc1	n	n	n	n	n	n	x
Cn1ccc(NC(=O)c2ccc([N+](=O)[O-])cc2)n1	n	n	n	n	n	x	x
C=CCn1c(NC(=O)c2ccco2)nc2ccccc21	n	4.8	n	n	n	n	n
COc1cc(N)c2ncsc2c1	x	n	n	x	x	x	x
N#C/C(=N\Nc1ccccc1)C(=N)N1CCOCC1	n	5.1	n	n	n	n	n
Cc1ccccc1OCC(=O)N/N=C/c1ccc([N+](=O)[O-])o1	n	n	n	n	n	n	x
Cc1ccc(/C=N/NC(=O)c2nnn(-c3nonc3N)c2-c2ccc3c(c2)OCO3)s1	n	5.0	n	n	n	n	4.6
CCC(=O)NC(c1cccs1)c1cc([N+](=O)[O-])c2cccnc2c1OC (configuration not stated)	x	n	n	x	x	x	x
C=CCSc1nc2sc3c(c2c(=O)n1-c1ccccc1)CCN(C)C3	n	4.9	n	n	n	n	n
Cc1ccc(S(=O)(=O)NCc2ccccc2)cc1C(=O)N1CCCCCCC1	n	n	n	n	n	n	x
O=C(CSc1nnc(-c2ccc(O)cc2)o1)Nc1cccc(O)c1	n	n	n	n	n	n	x
NCCCC[C@H]1CNC(=S)N1CCCCC1CCCCC1	n	n	n	n	n	n	x
COc1cccc(-c2nnc(NC(=O)c3ccc(S(=O)(=O)N4CCOCC4)cc3)o2)c1	n	x	n	n	n	n	x
Nc1n[nH]c(N)c1N=Nc1ccc(F)cc1	n	n	n	n	n	n	x
CSc1nc(N2CCOCC2)c2c(c1C#N)CCCCC2	n	5.5	n	n	n	n	n
COc1cccc(/C=N/n2c(C3CCCCC3)n[nH]c2=S)c1	n	8.2	n	n	n	n	6.5
CCCCCCSC1=C(C#N)C(=O)NC2(CCCCC2)S1	n	5.2	n	n	n	n	n
Cc1c(OCC(=O)N(C)C)ccc2c(-c3ccccc3)cc(=O)oc12	n	18	n	n	n	n	16
Cn1cccc1/C=C(\C#N)c1ccccc1	n	n	n	n	n	n	x
SMILES	PP5 inh	MsrA inhibitor	MsrA act	ZTA DNA inh	PP1 counter	EBNA-1 inh	MsrA inh confirm
CCN(CC)c1ccc(C=Nc2cc(C)ccc2C)c(O)c1	n	n	n	n	n	n	x
CCCn1c(N2CCC(Cc3ccccc3)CC2)nc2c1c(=O)[nH]c(=O)n2C	n	n	n	n	n	n	x
CCCn1c(N)c(N(CCOC)C(=O)CSc2c(Cl)cccc2Cl)c(=O)[nH]c1=O	x	n	n	x	x	x	x
CCOP(=O)(c1ccc(N(C)C)cc1)C(O)c1ccc(C)cc1 (configuration not stated)	n	n	n	n	n	n	x
O=C(NNC(=S)Nc1cccc(C(F)(F)F)c1)c1ccncc1	x	4.8	n	x	x	x	n
CCOC(=O)N1CCN(C(=O)CNS(=O)(=O)c2c(C)cc(C)cc2C)CC1	n	n	n	n	n	n	x
COc1ccc(O)c(/C=N/Nc2nc3ccccc3[nH]2)c1	n	5.8	n	n	n	n	n
CC1OC(Oc2ccc3ccc(=O)oc3c2-c2c(O)ccc3cc(Oc4ccc5ccc(=O)oc5c4)c(=O)oc23)C(O)C(O)C1O (configuration not stated)	n	4.8	n	n	n	n	n
COc1ccc(C(=O)N/C(=C/c2cccs2)c2nc3ccccc3[nH]2)cc1OC	n	5.3	n	n	n	n	n

Assay outcomes (PubChem BioAssay)
